Screens as filed in PubChem.
BAZ2B inh = blocks human BAZ2B; Q9UIF8; AlphaScreen BAZ2B-H3K14Ac peptide displacement; Potency, µM (doses to about 114 µM), most hits filed as inhibitors; 360,000 tested, 4.4% active; AID 504333; note: nearly all actives have a fitted effect of over 60% in size
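AlphaScreen displacement: compounds (up to 110uM) incubated 30 min at room temperature with a preformed 50 nM BAZ2B/50 nM biotinylated H3K14Ac peptide complex in PBS pH 7.4 with Tween-20. Donor and acceptor beads at 10 ug/mL final added, 20 min light-protected before reading.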
JMJD2A Tudor = JMJD2A Tudor domain (human) inhibition. O75164. AlphaScreen JMJD2A-Tudor / H3K4me3 peptide binding. Potency, µM (top dose mostly 114 µM), hits mostly inhibitors. 390,000 tested, 4.4% active. AID 504339; note: nearly all actives have a fitted effect of over 50% in size
VDR inhibitor = vitamin D3 receptor (human) inhibition. P11473. VDR-SRC2-3 peptide fluorescence polarization, 2 h. Potency, µM, usual class: inhibitors. 400,000 tested, 0.93% active
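FP read-out; VDR + SRC2-3 coactivator peptide; 23 nl compound by pintool; 2 h RT incubation; reagents held at 4 deg C, protected from light.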
HP1b binding inh = blocks HP1-beta chromodomain binding to methylated histone tails. AlphaScreen HP1-beta / biotin-H3K9me3 peptide binding. Potency, µM (doses to about 114 µM), most hits filed as inhibitors. 390,000 tested, 0.56% active. AID 540317; note: nearly all actives have a fitted effect of over 70% in size
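HP1-beta protein (50 nM final) preincubated 30 min at room temperature with biotinylated H3(1-18)K9me3 peptide (50 nM) in PBS pH 7.4, 0.01% Tween-20, then compound added for 30 min. AlphaScreen streptavidin donor/nickel chelate acceptor beads (10 ug/mL final), 30 min dark, luminescence read.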
G9a inh = inhibitors of human histone lysine methyltransferase G9a; Q96KQ7; G9a H3K9 monomethylation, AlphaScreen, 2 h; Potency, µM (titrated, usually from 102 µM), usual class: inhibitors; 350,000 tested, 8.8% active; AID 504332; note: nearly all actives have a fitted effect of over 75% in size
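Chemiluminescent proximity detection of H3K9 monomethylation, read after 10 min bead incubation in the dark. Reaction: 20 nM G9a, 500 nM biotin-H3K9 peptide, 20 uM SAM cofactor, 2 h, room temperature, following 15 min enzyme-compound preincubation.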
PLK1 PBD inh = blocks phosphopeptide binding to human PLK1 polo-box domain; AID 720504; Plk1 PBD binding of FITC phosphopeptide, fluorescence polarization; Potency, µM, hits mostly inhibitors; P53350; 360,000 tested, 2.8% active; note: series mostly up to about 57 µM; nearly all actives have a fitted effect of over 65% in size
Numbers stand for hits; [ ] = dose if it differs, or a comment. Compounds with a hit are over-represented: about 11% of the library has one in this group of screens. Calls come from the whole dose curve; as a rule, active = well fitted curve in the direction sought with a large enough effect; inconclusive = small, poorly fitted or top-dose-only effect, or another doubt; inactive = no such curve, though single readings can be large; an effect the other way counts as inactive or inconclusive.

For O=C(Nc1ccc(Cc2ccncc2)cc1)C1CCC(N2C(=O)C3C4C=CC(C5CC45)C3C2=O)CC1 (stereo unspecified) the results were BAZ2B inh inactive, JMJD2A Tudor inactive, VDR inhibitor inactive, HP1b binding inh inactive, G9a inh inactive and PLK1 PBD inh inactive.
For COc1ccc(-c2nc(CS(=O)CC(=O)NCc3ccc(Cl)cc3)c(C)o2)cc1 (stereo unspecified) the results were BAZ2B inh inactive, JMJD2A Tudor inactive, VDR inhibitor inactive, HP1b binding inh inactive, G9a inh 40µM and PLK1 PBD inh inactive.
Cc1ccccc1N1CCN(C(=O)c2cc(-c3ccccc3)nc3c2cnn3C(C)C)CC1 was read as PLK1 PBD inh inactive.
`O=C(CCc1c[nH]c2ccccc12)N1CCN(c2ccc(O)cc2)CC1` gave BAZ2B inh inactive, JMJD2A Tudor inactive[11.4 µM], VDR inhibitor inactive, HP1b binding inh inconclusive, G9a inh 35.5µM and PLK1 PBD inh 26.7µM.
Screening CCOC(=O)c1c(C)nc2cc(C)ccn12 returned BAZ2B inh inactive, JMJD2A Tudor inactive, VDR inhibitor inactive, HP1b binding inh inactive, G9a inh inactive and PLK1 PBD inh inactive.
For Cc1ccc(NC(=O)CSCn2nnc3c(=O)[nH]c(Cc4ccc(F)cc4)nc32)c(C)c1 the results were BAZ2B inh inactive, JMJD2A Tudor inactive, VDR inhibitor inactive, HP1b binding inh inactive and G9a inh inactive.
`COC(=O)c1ccc(NC(=O)C2CCN(c3ncnc4c3nc3n4CCCCC3)CC2)cc1` gave BAZ2B inh inactive, JMJD2A Tudor inactive, VDR inhibitor inactive, HP1b binding inh inactive and G9a inh inactive.
`COc1cc(/C=C(/C(=O)O)c2ccc(-c3ccccc3)cc2)cc(OC)c1OC` gave BAZ2B inh inactive, JMJD2A Tudor inactive, VDR inhibitor inactive, HP1b binding inh inactive, G9a inh inactive and PLK1 PBD inh inactive.
Screening CCCCN1C(=O)C(CC(=O)NCCN2CCOCC2)CC(C(=O)N(CC)CC)=C1C (stereo unspecified) returned PLK1 PBD inh inactive.
Screening O=C(c1ccc(-c2ccccc2)cc1)N1CCN(c2ccccc2F)CC1 returned BAZ2B inh inactive, JMJD2A Tudor inactive, VDR inhibitor inactive, HP1b binding inh inactive, G9a inh inactive[0.501 µM] and PLK1 PBD inh inactive.
Cc1ccccc1NC(=O)N1CCN(S(=O)(=O)c2ccccc2)CC1 was read as BAZ2B inh inactive, JMJD2A Tudor inconclusive, VDR inhibitor inactive, HP1b binding inh inconclusive, G9a inh inactive and PLK1 PBD inh 16.8µM.
For CCc1nc2nc(C)c(NS(=O)(=O)c3ccc(F)cc3)c(=O)n2[nH]1 the results were BAZ2B inh inactive, JMJD2A Tudor inactive, VDR inhibitor inactive, HP1b binding inh inactive, G9a inh 25µM and PLK1 PBD inh inactive.
Screening C[C@H](CO)N1C[C@H](C)[C@@H](CN(C)Cc2ccc3c(c2)OCO3)Oc2c(NS(=O)(=O)c3cn(C)cn3)cccc2C1=O returned JMJD2A Tudor inactive, VDR inhibitor inactive, HP1b binding inh inactive and PLK1 PBD inh inactive.
For CCCc1cc(-c2n[nH]c(=S)n2-c2cccc(C)c2)cs1 the results were BAZ2B inh inconclusive, JMJD2A Tudor inconclusive, VDR inhibitor inactive, HP1b binding inh inactive, G9a inh 3.5µM and PLK1 PBD inh inconclusive.
For CCCNC(=O)CCn1c(=S)oc2ccccc21 the results were BAZ2B inh inactive, JMJD2A Tudor inactive[11.4 µM], VDR inhibitor inconclusive, HP1b binding inh inactive, G9a inh inactive and PLK1 PBD inh 12µM.
`Cc1nc(NC(=O)c2ccccc2)sc1-c1csc(NCc2ccccc2)n1` gave BAZ2B inh inconclusive, JMJD2A Tudor inconclusive, VDR inhibitor inactive, HP1b binding inh inactive, G9a inh 39.8µM and PLK1 PBD inh inactive.
COc1ccc2[nH]c3c(=O)n(Cc4ccc(C(=O)N5CCCC5)cc4)c(=S)[nH]c3c2c1 was read as BAZ2B inh inactive, JMJD2A Tudor 6.3µM, VDR inhibitor inconclusive, HP1b binding inh inconclusive, G9a inh 7.9µM and PLK1 PBD inh 24µM.
`O=C(c1ccc(Cl)cc1)c1cn(Cc2ccccc2)c2cc3c(cc2c1=O)OCCO3` gave BAZ2B inh inactive, JMJD2A Tudor inactive, VDR inhibitor inactive, HP1b binding inh inactive and G9a inh inactive.
`O=C(CC1SC(=O)N(c2ccccc2)C1=O)Nc1ccccc1` (stereo unspecified) gave BAZ2B inh inactive, JMJD2A Tudor inactive, VDR inhibitor 22.4µM, HP1b binding inh inactive, G9a inh inconclusive and PLK1 PBD inh 10.6µM.
